# Test results taken from PubChem BioAssay AID2073 (Sanford-Burnham Center for Chemical Genomics, 2009).
# In all, about 290,000 compounds went through this assay and about 570 (0.2%) were called active. Another 1% or so got no clear call; they are omitted. No stated cut-off is given here; in the data, active means inhibition mostly above about 51% (no sharp cut-off); inconclusive means no clear call, values can overlap the other calls; inactive means mostly below about 53%. What follows is part of a selection rich in actives, with near analogues and random picks from the rest.
# Target: Voltage-dependent N-type calcium channel subunit alpha-1B (Homo sapiens) (UniProt Q00975)
# Sequence (Q00975 whole entry, looked up): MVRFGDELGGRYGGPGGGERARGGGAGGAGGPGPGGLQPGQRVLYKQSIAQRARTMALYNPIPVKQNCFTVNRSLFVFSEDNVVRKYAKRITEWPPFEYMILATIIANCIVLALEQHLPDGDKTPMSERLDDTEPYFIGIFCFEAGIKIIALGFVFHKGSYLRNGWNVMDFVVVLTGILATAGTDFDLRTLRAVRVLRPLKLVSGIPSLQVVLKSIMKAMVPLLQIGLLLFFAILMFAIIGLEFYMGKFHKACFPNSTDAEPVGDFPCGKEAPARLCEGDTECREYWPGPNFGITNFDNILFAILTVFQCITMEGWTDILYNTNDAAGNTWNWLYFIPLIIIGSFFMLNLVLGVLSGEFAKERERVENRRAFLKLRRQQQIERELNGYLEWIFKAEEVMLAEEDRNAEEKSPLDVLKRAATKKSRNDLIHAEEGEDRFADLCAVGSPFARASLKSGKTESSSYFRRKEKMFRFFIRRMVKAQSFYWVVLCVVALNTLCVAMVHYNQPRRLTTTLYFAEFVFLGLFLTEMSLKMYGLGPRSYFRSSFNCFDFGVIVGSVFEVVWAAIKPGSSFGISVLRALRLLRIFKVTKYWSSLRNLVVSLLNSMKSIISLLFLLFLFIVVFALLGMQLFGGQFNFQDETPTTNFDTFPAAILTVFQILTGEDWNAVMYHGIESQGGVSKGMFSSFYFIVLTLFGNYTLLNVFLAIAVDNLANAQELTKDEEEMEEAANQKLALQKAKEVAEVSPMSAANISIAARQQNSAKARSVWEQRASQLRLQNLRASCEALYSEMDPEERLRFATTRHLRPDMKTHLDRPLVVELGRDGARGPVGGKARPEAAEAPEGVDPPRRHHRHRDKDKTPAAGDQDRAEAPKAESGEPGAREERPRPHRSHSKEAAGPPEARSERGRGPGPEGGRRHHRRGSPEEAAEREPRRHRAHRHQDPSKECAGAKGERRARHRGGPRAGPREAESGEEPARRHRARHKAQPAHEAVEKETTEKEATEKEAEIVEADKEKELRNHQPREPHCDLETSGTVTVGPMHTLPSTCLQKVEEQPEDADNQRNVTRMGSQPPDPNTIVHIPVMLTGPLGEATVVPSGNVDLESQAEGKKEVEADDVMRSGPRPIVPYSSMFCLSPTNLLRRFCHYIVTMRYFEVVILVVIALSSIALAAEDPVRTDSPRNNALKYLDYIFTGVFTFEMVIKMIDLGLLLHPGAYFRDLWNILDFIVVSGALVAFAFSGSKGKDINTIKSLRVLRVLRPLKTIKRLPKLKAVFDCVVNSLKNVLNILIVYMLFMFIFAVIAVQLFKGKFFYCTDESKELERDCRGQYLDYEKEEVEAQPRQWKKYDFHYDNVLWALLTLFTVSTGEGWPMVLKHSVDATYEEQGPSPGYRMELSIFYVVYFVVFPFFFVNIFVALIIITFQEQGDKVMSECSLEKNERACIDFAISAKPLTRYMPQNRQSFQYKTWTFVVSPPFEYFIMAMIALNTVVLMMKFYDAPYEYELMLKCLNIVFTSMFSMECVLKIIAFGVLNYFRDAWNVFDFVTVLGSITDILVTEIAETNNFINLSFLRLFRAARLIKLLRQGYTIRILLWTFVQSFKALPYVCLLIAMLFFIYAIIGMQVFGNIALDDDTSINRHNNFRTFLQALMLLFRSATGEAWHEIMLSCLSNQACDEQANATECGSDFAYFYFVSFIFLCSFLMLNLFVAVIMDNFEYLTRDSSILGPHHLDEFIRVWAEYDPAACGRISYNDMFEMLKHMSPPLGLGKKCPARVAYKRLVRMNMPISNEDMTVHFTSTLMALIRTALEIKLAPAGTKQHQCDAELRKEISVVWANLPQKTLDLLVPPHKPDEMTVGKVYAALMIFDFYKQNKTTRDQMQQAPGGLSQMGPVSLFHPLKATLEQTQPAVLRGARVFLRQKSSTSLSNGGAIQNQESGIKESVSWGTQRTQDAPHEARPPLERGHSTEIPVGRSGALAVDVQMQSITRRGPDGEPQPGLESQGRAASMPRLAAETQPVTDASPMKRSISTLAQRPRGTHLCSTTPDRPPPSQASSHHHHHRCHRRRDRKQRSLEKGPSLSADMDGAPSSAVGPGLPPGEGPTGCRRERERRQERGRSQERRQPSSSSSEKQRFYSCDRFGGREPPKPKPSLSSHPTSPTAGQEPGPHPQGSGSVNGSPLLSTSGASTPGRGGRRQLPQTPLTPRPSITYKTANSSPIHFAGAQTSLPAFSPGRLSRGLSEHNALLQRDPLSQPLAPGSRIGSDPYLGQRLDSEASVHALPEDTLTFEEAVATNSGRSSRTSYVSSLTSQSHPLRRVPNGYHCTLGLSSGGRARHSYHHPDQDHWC
# Experiment: inhibitors of Mint1-CaV2.2 protein interaction, biochemical, HTRF (AID 2073)
# Details: at 20 µM, stronger effect = higher value
# [1] = measured here: average of repeat tests
SMILES,inhibition,inhibition [1] [%]
CN1CCN(c2c(F)cc3c(=O)c(C(=O)O)cn(CCF)c3c2F)CC1,29.5% (inactive),
COc1ccc(-n2nc(C(=O)NCC(=O)NCCCN3CC(C)CC(C)C3)c3ccccc3c2=O)cc1 (centres undefined),3.3% (inactive),
CCCN1Cc2cccc(C(=O)NC(CC(=O)OCC)c3ccc(OC(C)C)cc3)c2C1=O (centres undefined),-3.9% (inactive),
COC(=O)C1=C(C)NC(C)=C(C(=O)OCC2CCCO2)C1c1cccc(Br)c1 (centres undefined),13.6% (inactive),
COCCOC(=O)c1c(C)n(C)c2ccc(OC(=O)c3ccccc3F)cc12,-3.1% (inactive),
CC(C)(C)OC(=O)N/N=C/c1cc(N=Nc2ccccc2)ccc1O,3.5% (inactive),
COc1cc(C(=O)NS(=O)(=O)c2ccccc2C)ccc1Cc1cn(C)c2ccc(NC(=O)OC3CCCC3)cc12,51.7% (active),
N=C1S/C(=C\c2ccco2)C(=O)N1c1ccc2c(c1)OCO2,56% (active),
CCc1ccc2nc(N(CCCN(C)C)C(=O)c3ccc(S(=O)(=O)N4CCCC4)cc3)sc2c1,-0.7% (inactive),
COCCCNC(=O)c1cc2c(-c3ccc(Cl)cc3)nn(C)c2s1,13% (inactive),
CCCSc1nc(N2CCOCC2)c2c(c1C#N)CC(C)(C)SC2,0.4% (inactive),
COc1cccc2[nH]c3ccccc3c(=O)c12,30.8% (inactive),
CCOC(=O)c1cn2nc(Oc3cccc(F)c3)ccc2n1,4.6% (inactive),
CN(C)C(=O)CCC(=O)N1CCCC(N2CCN(c3cccc(C(F)(F)F)c3)CC2)C1 (centres undefined),5.4% (inactive),
O=C(N/N=C\C=C\c1ccco1)c1cc(-c2ccc3ccccc3c2)n[nH]1,80.2% (inactive),9.6
Cc1cc2nc3c(=O)n(Cc4ccccc4)c(=O)[nH]c3nc2cc1N,55.1% (active),
O=C(/C=C/c1ccc2c(c1)OCO2)Nc1nc(-c2ccc(F)cc2F)cs1,9.1% (inactive),
Cn1c(/C=C/c2cccc([N+](=O)[O-])c2)nc2ccccc2c1=O,-20.2% (inactive),
Cc1ccc(Nc2nc(-c3ccc(S(=O)(=O)N4CCCC4)cc3)cs2)cc1C,36.3% (inactive),

SMILES,inhibition,inhibition [1] [%]
CCCCP(=O)(CCCC)Cc1ccccc1,-0.8% (inactive),
Cc1ccc(C(=O)NCCCN2CCOCC2)cc1Cl,4.3% (inactive),
CNC(=S)/N=C(/Nc1ccccc1)c1ccccc1,59.9% (active),
CNc1ccc(Br)cc(C(=O)/C=C/c2ccc(Cl)cc2Cl)c1=O,52.7% (active),
O=C(/C=C/c1ccco1)Nc1nc(-c2ccccc2)cs1,26.4% (inactive),
O=c1[nH]c(SCc2n[nH]c(=S)n2-c2ccccc2)nc2sc3c(c12)CCC3,17.3% (inactive),
O=C(COC(=O)c1cccs1)NCc1ccco1,-0.7% (inactive),
CC1(c2ccccc2)NC(=O)N(Cc2ccc([N+](=O)[O-])cc2)C1=O (centres undefined),-5.3% (inactive),
COc1ccc(C(=O)/C=C/C(=O)N(CC(=O)NC2CCCCC2)Cc2ccccc2OC)c(O)c1,11.5% (inactive),
COc1cc(CNCCO)cc(Br)c1OCc1cccs1,-3.4% (inactive),
O=C(COc1ccccc1Cl)Nc1ccc(CN2CCOCC2)cc1,-4.3% (inactive),
O=C1NN(c2ccccc2)C(=O)/C1=C\c1ccc(-c2cc([N+](=O)[O-])ccc2O)o1,31.4% (inactive),
CC(/C=N/NC(=O)c1cc(-c2ccc3ccccc3c2)n[nH]1)=C\c1ccco1,73.3% (active),
Cc1nn(C)c(Cl)c1CN1CCC(CO)(CC2CCCCO2)CC1 (centres undefined),6.5% (inactive),
O=C1/C(=C/c2cccc(Br)c2)SC(=S)N1/N=C/c1cc([N+](=O)[O-])ccc1O,-2.1% (inactive),
N#CC(C#N)=c1ccc2c(c1)N1C3=C(CCCC3)CC3CCCCC31N=2 (centres undefined),-36.3% (inactive),
O=C(COC(=O)CCC(=O)c1cccs1)NCc1ccco1,57.8% (active),
COc1cccc(OC)c1C(=O)Nc1cccnc1,-4.9% (inactive),
CCCN1C(=O)/C(=C\C=C2/Sc3ccccc3N2CCO)SC1=S,26.3% (inactive),

SMILES,inhibition,inhibition [1] [%]
CCOC(=O)c1[nH]c2ccccc2c1CCCN1C(=O)c2ccccc2C1=O,-6.7% (inactive),
CC1=NN(C(N)=S)C(=O)C1N=Nc1c(Cl)cc([N+](=O)[O-])cc1Cl (centres undefined),-6.1% (inactive),
CCc1ccc(OCC(=O)NC(NC(=S)Nc2ccccc2C)C(Cl)(Cl)Cl)cc1 (centres undefined),-12.1% (inactive),
CN(C)[C@@H]1C(=O)C(C(N)=O)=C(O)[C@@]2(O)C(=O)C3=C(O)c4c(O)ccc(Cl)c4[C@@H](O)[C@H]3C[C@@H]12,56.1% (active),
CC1CC(C)CN(C(=O)c2ccc3c(c2NCCO)C(=O)c2ccccc2C3=O)C1 (centres undefined),59% (active),
COc1cc(/C=N/N=C(/C(=O)c2ccccc2)c2ccccc2)cc(OC)c1O,-2.5% (inactive),
Cc1nc(C(C)N(C)Cc2nc(Cc3ccccc3F)no2)c(C)s1 (centres undefined),-15.7% (inactive),
O=C(O)CCCCCCCC(=O)O,0.9% (inactive),
COC(=O)c1c(C)oc(C)c1S(=O)(=O)N(Cc1ccccc1)C(C)C,-16.1% (inactive),
c1ccc2c(c1)CCN(c1nc3ccccc3n3cnnc13)C2,3.9% (inactive),
CN(C)S(=O)(=O)c1cccc(NC(=O)c2ccncc2)c1,8.6% (inactive),
Cc1ccc(CNC(=O)CN2C(=O)NC(C)(c3ccccc3Cl)C2=O)cc1 (centres undefined),6.8% (inactive),
Cc1c(Cl)cccc1NS(=O)(=O)c1ccc2c(c1)C1C=CCC1C(c1ccc(C(=O)O)cc1)N2 (centres undefined),61% (inactive),29.1
CC1(C)CC2CC(C)(CN2C(=S)Nc2ccccc2)C1 (centres undefined),12.7% (inactive),
O=C(Nc1ccc2c(c1)nc1n2CCN(C2CCCCC2)C1)c1ccco1,57.2% (active),
COc1ccc(C(=O)N2CCCC(CO)(Cc3ccccc3C)C2)o1 (centres undefined),2.1% (inactive),
O=C1c2ccccc2C(=O)N1c1cccc(-c2nc3ccccc3o2)c1,19.2% (inactive),
Cc1ccn2c(Nc3ccccc3C)c(-c3ccccn3)nc2c1,15% (inactive),
O=C1CNC(=O)/C1=C/c1ccccc1,7.3% (inactive),
